Source: PubChem BioAssay (NCATS)
“And” between values parts separate entries of the source, which are not always exact repeats. Equal values may be shown once. Inconclusive results are not listed. The source made the active and inactive calls. Unless noted, calls follow the shape of the dose curve; as a rule, active = well fitted curve in the direction sought with a large enough effect; inconclusive = small, poorly fitted or top-dose-only effect, or another doubt; inactive = no such curve, though single readings can be large; an effect the other way counts as inactive or inconclusive.

What was measured:
[1] = qHTS for compounds that reverse cellular toxicity of Amyloid beta (A-beta) peptide in yeast: LOPAC Validation Assay (AID 720559);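 also: plate controls were DMSO for no effect and equimolar ferric chloride plus clioquinol rescue for full effect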
Method in brief: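 Here, A-beta-toxic yeast grow with test compounds at 30 C for 48 hr before optical density at 600 nm is recorded; data are normalized against DMSO and the FeCl3-clioquinol control.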

[2] = qHTS for Activators of Parkin Expression: LOPAC Validation Assay (NLuc Reporter) (AID 720572)
Method in brief: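 NLuc signal, read 10 min after reagent and following a prior FLuc read, is normalized to DMSO (0) and positive controls (100%). Cells: neuronal Parkin-promoter coincidence reporter line; compounds tested 7-point, 24 h, 37 C, 5% CO2.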

[3] = qHTS for Activators of Parkin Expression: LOPAC Validation Assay (FLuc Reporter) (AID 720573)
Method in brief: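 Readout is FLuc luminescence from neuronal reporter cells (Parkin promoter, FLuc plus NLuc) after 24 h compound exposure in dose response. Values normalized to neutral DMSO and positive-control compounds.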

[4] = biological target: T1, Hexokinase-4 (Homo sapiens) + Glucokinase regulatory protein (Homo sapiens) (UniProt P35557+Q14397); assay: qHTS assay for inhibitors of recombinant human GCK-GKRP interaction: Diaphorase-coupled assay (AID 743205)
Method in brief: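 Signal derives from resorufin generated by diaphorase, linked to GCK turnover of glucose (5 mM) and ATP (0.4 mM). Enzyme complex was added after a 20-minute compound preincubation and monitored for 30 minutes.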

[5] = biological target: T1, Hexokinase-4 (Homo sapiens) + Glucokinase regulatory protein (Homo sapiens); assay: qHTS assay for inhibitors of recombinant human GCK-GKRP interaction: ADP-Glo assay (AID 743206);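 also: plate controls were DMSO plus enzyme for no effect and no enzyme for full effect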
Method in brief: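 Pin-transferred compounds meet a 15 nM GST-GCK/15 nM FLAG-GKRP/2 uM S6P mix (dispense concentrations). ATP is then added to 0.4 mM final with 5 mM glucose, and the reaction runs 60 min at room temperature. ADP is quantified luminescently.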

[6] = biological target: T1, Hexokinase-4 (Homo sapiens) + Glucokinase regulatory protein (Homo sapiens); assay: qHTS assay for inhibitors of recombinant human GCK-GKRP interaction: HTRF assay (AID 743207); also: potency is read from the fitted curve at half-maximal effect
Method in brief: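 Titration screening format: recombinant GST-GCK and FLAG-GKRP at 5 nM, S6P at 2 uM, labelled anti-tag antibodies, 60 min at RT, dual-wavelength HTRF readout.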

[7] = qHTS Assay for Identifying Gametocytocidal Compounds (AID 743244);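 also: % is scaled to controls: 0 for no effect and ±100 for the full control effect; actives lower the fluorescent signal which means gametocytes are killed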; details: P. falciparum 3D7 stage III-V gametocytes, alamarBlue, 72 h; max response: stronger effect = lower value
Method in brief: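 3D7 gametocytes, stages III–V, 20,000/well; cpd 72 h, 37 °C/5% CO2; + alamarBlue 24 h; fluor. Ex 525/Em 598.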

[8] = qHTS profiling of the MIPE4 collection as inhibitors of Plasmodium falciparum (3D7) proliferation (AID 743344; call rule not given here;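 also: scaled between DMSO vehicle wells and 0.29 µM artemisinin as full inhibition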); details: P. falciparum 3D7 in erythrocytes, SYBR Green DNA fluorescence, 72 h; at 28.5 µM (top of the series)
Method in brief: (§1)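 Parasite DNA was quantified by SYBR Green I fluorescence (ex 485, em 535 nm) after overnight lysis in saponin/Triton buffer at room temperature. Cultures at 0.3% parasitemia and 2.5% hematocrit were first exposed to compound for 72 h at 37 C; signals were normalised to artemisinin (0.29 uM) and vehicle wells.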

[9] = qHTS profiling of the MIPE4 collection as inhibitors of Plasmodium falciparum (DD2) proliferation (AID 743345; call rule not given here); details: P. falciparum Dd2 in erythrocytes, SYBR Green DNA, 72 h; at 28.5 µM (top of the series)
Method in brief: as §1

[10] = qHTS profiling of the MIPE4 collection as inhibitors of Plasmodium falciparum (DD2) proliferation (Rep 2) (AID 743346; call rule not given here); details: P. falciparum Dd2 in erythrocytes, SYBR Green DNA, 72 h; at 28.5 µM (top of the series)
Method in brief: as §1

[11] = qHTS profiling of the MIPE4 collection as inhibitors of Plasmodium falciparum (HB3) proliferation (AID 743347; call rule not given here;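 also: plate controls were DMSO vehicle wells for no effect and artemisinin wells for full effect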); details: P. falciparum HB3 in erythrocytes, SYBR Green DNA, 72 h; at 28.5 µM (top of the series)
Method in brief: as §1

[12] = qHTS assay for small molecule antagonists of the retinoid-related orphan receptor gamma (ROR-gamma) signaling pathway - cell viability counter screen (AID 720652; active = well fitted curve in the direction sought with a large enough effect in the repeat runs; an effect the other way counts as inactive or inconclusive;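 also: CHO reporter cells with doxycycline-induced ROR-gamma expression; compound exposure lasted 16 hr before ATP read; % is scaled to controls: 0 for no effect and ±100 for the full control effect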)
Method in brief: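 Steps: seed CHO cells bearing TET-inducible ROR and ROR response element-luciferase; rest 5 hr at 37 C; add compound, then doxycycline; incubate 16 hr; add CellTiter-Glo and read luminescence as ATP-based viability.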

[13] = qHTS assay for cell viability of HEK293 cells (AID 743288); details: ATP luminescence (CellTiter-Glo), 18 h; max response: stronger effect = lower value; also: % is scaled to controls: 0 for no effect and ±100 for the full control effect; nearly all actives have a fitted effect of over 50% in size
Method in brief: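 HEK293, 18 h, 37 C, ATP luminescence. Cells at 2,000/well were allowed at least 5 h to settle before dosing; CellTiter-Glo developed 30 min at RT.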

[14] = qHTS assay for cell viability of the p53RE-bla HCT-116 cell line (AID 743292); also: % is scaled to controls: 0 for no effect and ±100 for the full control effect; nearly all actives have a fitted effect of over 55% in size
Method in brief: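 Quantitative high-throughput format: compounds in DMSO were pinned onto p53RE-bla HCT-116 cells (4,000/well) and incubated 16 h at 37 C. Total intracellular ATP, read by CellTiter-Glo luminescence, reflects viable cell number.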

T1 sequence (P35557 whole entry, looked up): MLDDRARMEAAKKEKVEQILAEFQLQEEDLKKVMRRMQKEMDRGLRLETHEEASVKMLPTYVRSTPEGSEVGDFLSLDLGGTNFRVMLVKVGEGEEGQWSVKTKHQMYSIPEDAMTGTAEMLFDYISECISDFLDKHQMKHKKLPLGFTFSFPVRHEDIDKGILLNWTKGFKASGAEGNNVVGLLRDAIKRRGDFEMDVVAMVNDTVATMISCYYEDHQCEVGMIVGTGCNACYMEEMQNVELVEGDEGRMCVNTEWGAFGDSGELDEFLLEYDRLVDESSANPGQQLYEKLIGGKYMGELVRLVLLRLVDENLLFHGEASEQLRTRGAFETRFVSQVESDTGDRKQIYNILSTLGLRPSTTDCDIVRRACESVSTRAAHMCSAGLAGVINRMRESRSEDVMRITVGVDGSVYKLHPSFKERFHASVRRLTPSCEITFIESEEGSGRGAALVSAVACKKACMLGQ
T1 sequence (Q14397 whole entry, looked up): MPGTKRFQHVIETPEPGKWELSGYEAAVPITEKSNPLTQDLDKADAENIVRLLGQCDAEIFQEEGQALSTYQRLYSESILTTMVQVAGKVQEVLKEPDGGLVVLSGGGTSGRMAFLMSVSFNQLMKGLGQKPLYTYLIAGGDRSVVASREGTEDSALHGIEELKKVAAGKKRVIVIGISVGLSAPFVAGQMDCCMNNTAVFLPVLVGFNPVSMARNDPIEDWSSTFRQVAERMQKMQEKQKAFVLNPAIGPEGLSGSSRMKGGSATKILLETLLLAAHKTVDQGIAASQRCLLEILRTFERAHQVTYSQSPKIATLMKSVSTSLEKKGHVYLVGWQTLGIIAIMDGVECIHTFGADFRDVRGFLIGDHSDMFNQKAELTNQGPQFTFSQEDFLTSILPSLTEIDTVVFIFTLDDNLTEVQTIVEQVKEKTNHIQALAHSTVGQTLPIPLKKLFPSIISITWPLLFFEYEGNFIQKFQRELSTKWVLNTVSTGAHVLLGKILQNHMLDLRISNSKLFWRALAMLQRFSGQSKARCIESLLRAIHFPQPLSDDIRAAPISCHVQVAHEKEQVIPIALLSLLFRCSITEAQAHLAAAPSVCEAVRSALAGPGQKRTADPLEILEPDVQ

CCN1CCC[C@H]1CNC(=O)c1c(O)c(Cl)cc(Cl)c1OC
inactive: outcome [1] | Potency [2] | outcome [3] | outcome [4] | outcome [5] | Potency [6] | max response [7] 5.28% and 32.3%

CCN(CC)CCNC(=O)c1ccc(NC(C)=O)cc1
inactive: outcome [1] | Potency [2] | outcome [3] | outcome [4] | outcome [5] | Potency [6] | max response [7] 11.5% and -3.43%

CNC1(C)C2CCC(C2)C1(C)C (stereo not drawn)
inactive: outcome [1] | Potency [2] | outcome [3] | outcome [4] | outcome [5] | Potency [6] | max response [7] 12.1% and 8.7%

CN(C)[C@@H]1C(=O)C(C(N)=O)=C(O)[C@@]2(O)C(=O)C3=C(O)c4c(O)ccc(Cl)c4[C@@H](O)[C@H]3C[C@@H]12
active: Potency [6] 12.6 µM
inactive: outcome [1] | Potency [2] | outcome [3] | outcome [4] | outcome [5] | max response [7] -7.62% and 22.4%

NC/C=C/C(=O)O
inactive: outcome [1] | Potency [2] | outcome [3] | outcome [4] | outcome [5] | Potency [6] | max response [7] 18.4% and 29.6%

O=C1NCN(c2ccccc2)C12CCN(CCCC(c1ccc(F)cc1)c1ccc(F)cc1)CC2
5.05%: parasite growth, % of DMSO control [8]
11.8%: parasite growth, % of control (lower = inhibition) [10]
4.02%: growth, % of control [11]
9.4%: parasite growth remaining, % of DMSO control (lower = more inhibition) [9]
inactive: outcome [1] | Potency [2] | outcome [3] | outcome [4] | outcome [5] | Potency [6]

NC(=Nc1ccccc1)Nc1ccccc1
inactive: outcome [12] | max response [7] 5.26% and -9.95% | max response [13] -13.7% and -2.76% | outcome [14]

CCc1c(C)[nH]c2c1C(=O)C(CN1CCOCC1)CC2 (stereo not drawn)
inactive: outcome [1] | Potency [2] | outcome [3] | outcome [4] | outcome [5] | Potency [6] | max response [7] 2.02% and 26.2%

OCCN1CCN(CC/C=C2/c3ccccc3Sc3ccc(C(F)(F)F)cc32)CC1
inactive: outcome [1] | Potency [2] | outcome [3] | outcome [4] | outcome [5] | Potency [6]

CC(=O)OCC1=C(C(=O)O)N2C(=O)[C@@H](NC(=O)Cc3cccs3)[C@H]2SC1
inactive: outcome [1] | Potency [2] | outcome [3] | outcome [4] | outcome [5] | Potency [6] | max response [7] 2.41% and 26.5%

COC(=O)C1=C(C)NC(C)=C(C(=O)OC(C)(C)CN(C)CCC(c2ccccc2)c2ccccc2)C1c1cccc([N+](=O)[O-])c1 (stereo not drawn)
inactive: outcome [1] | Potency [2] | outcome [3] | outcome [4] | outcome [5] | Potency [6] | max response [7] 7.33% and 12.6%

CN(C)C(=O)Oc1cccc([N+](C)(C)C)c1
inactive: outcome [1] | Potency [2] | outcome [3] | outcome [4] | outcome [5] | Potency [6] | max response [7] 5.44% and 20.8%

C[N+](C)(C)CCCCCCCCCC[N+](C)(C)C
inactive: outcome [4] | outcome [5] | Potency [6]

CC(C)COCC(CN(Cc1ccccc1)c1ccccc1)N1CCCC1 (stereo not drawn)
2.98%: growth, % of control [11]
7.8%: parasite growth remaining, % of DMSO control (lower = more inhibition) [9]
5.43%: parasite growth, % of DMSO control [8]
inactive: outcome [1] | Potency [2] | outcome [3] | outcome [4] | outcome [5] | Potency [6]
16%: parasite growth, % of control (lower = inhibition) [10]

CSc1ccc(C(=O)c2[nH]c(=O)[nH]c2C)cc1
inactive: outcome [4] | outcome [5] | Potency [6] | max response [7] 9.34% and 5.87%

CCCCNc1c(C(=O)OCC)c(C)nc2c1cnn2CC
inactive: outcome [1] | Potency [2] | outcome [3] | outcome [4] | outcome [5] | Potency [6] | max response [7] -2.63% and 24%

CCn1cc(C(=O)O)c(=O)c2cc3c(cc21)OCO3
inactive: outcome [1] | Potency [2] | outcome [3] | outcome [4] | outcome [5] | Potency [6] | max response [7] -6.25% and -3.93%

NCCCNCCSP(=O)(O)O
inactive: outcome [1] | Potency [2] | outcome [3] | outcome [4] | outcome [5] | Potency [6] | max response [7] 4.77% and 12.2%

O=C1CC2(CCCC2)CC(=O)N1CCCCN1CCN(c2ncccn2)CC1
inactive: outcome [1] | Potency [2] | outcome [3] | outcome [4] | outcome [5] | Potency [6]

O=C(CCNNC(=O)c1ccncc1)NCc1ccccc1
inactive: outcome [1] | Potency [2] | outcome [3] | outcome [4] | outcome [5] | Potency [6] | max response [7] -0.149% and 4.87%

NC1=NCC2c3ccccc3Cc3ccccc3N12 (stereo not drawn)
inactive: outcome [1] | Potency [2] | outcome [3] | outcome [4] | outcome [5] | Potency [6]

C[C@]12CCC(=O)C=C1CC[C@@H]1[C@@H]2CC[C@@]2(C)[C@H]1CC[C@]2(O)C(=O)CO
inactive: outcome [1] | Potency [2] | outcome [3] | outcome [4] | outcome [5] | Potency [6] | max response [7] -4.53% and -8.22%

C[C@]12CC[C@@H]3c4ccc(O)cc4C[C@@H](CCCCCCCCCS(=O)CCCC(F)(F)C(F)(F)F)[C@H]3[C@@H]1CC[C@@H]2O (stereo partly drawn)
inactive: outcome [1] | Potency [2] | outcome [3] | outcome [4] | outcome [5] | Potency [6]
